WT yeast gro inh = growth inhibition of WT yeast, mitochondrial fusion screen; mitochondrial fusion phenotypic screen, WT strain; inhibition, % at 10 µM; hit rate 2.1% among 190,000; in the data active = inhibition above about 58%; tested in S. cerevisiae
Arbovirus inh = blocks arbovirus infection; arbovirus infection cell-based antiviral screen; inhibition, % at 10 µM; hit rate 0.37% among 200,000; AID 1251; in the data active = inhibition above about 30%
L major viab = Leishmania major promastigote growth inhibition; Leishmania major promastigotes, resazurin fluorescence viability; hit rate 9% among 200,000; inhibition, % at 10 µM; in the data active = inhibition above about 50%;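 also: promastigotes grown with compound for 44 hours at 28 °C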
CHOP inh = CHOP inhibition in unfolded protein response. CHO-K1 CHOP-promoter luciferase, tunicamycin-induced, 15-18 h. inhibition, % at 10 µM. hit rate 3.8% among 220,000;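 active = compounds that reduced the stress-induced luciferase reporter signal by more than about 70% of percent inhibition, limit read from the data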;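 also: 0% = tunicamycin plus vehicle and 100% = wells without tunicamycin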
Numbers without * were called inactive; . = not tested or not shown. Compounds with a hit are over-represented: about 12% of the library has one in this group of screens.

SMILES	WT yeast gro inh	Arbovirus inh	L major viab	CHOP inh
Cn1c(=O)c2c(SCC(=O)N3CCCc4ccccc43)nc(C3CC3)nc2n(C)c1=O	6	-8	61*	61
Cc1nn(C(C)C(=O)NCCCc2ccccc2)c(=O)c2cc3occc3n12 (stereo not drawn)	-5	-5	-1	4
CCOCCCNC(=S)Nc1ccc2nc(N3CCCC3)cc(C)c2c1	6	9	100*	17
CCC(Sc1nc2c(c(=O)n1CC)SC(C)C2)C(=O)OC (stereo not drawn)	15	1	2	32
COc1ccc(O)c(C(=O)c2coc(=N)c(C(=O)Nc3ccc(SC(F)F)cc3)c2)c1	32	-27	83*	26
CCn1c(SCC(=O)Nc2ccc3c(c2)OCCO3)nnc1-c1ccco1	13	4	0	2
CN(C)C(=O)NC(O)C(Cl)Cl (stereo not drawn)	-15	8	-2	12
CCOc1ccc(S(=O)(=O)NCc2ccc(Cl)cc2)c2cccnc12	-4	4	99*	-58
Cc1ccc(/C=C/C(=O)N(Cc2cccs2)C2CCS(=O)(=O)C2)cc1 (stereo not drawn)	.	.	.	6
COc1cc2nc(NCC3CCCO3)n3nc(-c4cccnc4)nc3c2cc1OC (stereo not drawn)	14	-11	49	10
COc1ccc(-c2csc(NC(=O)c3ccccc3NS(=O)(=O)c3ccc(F)c(F)c3)n2)cc1	87*	-33	49	79*
CCOC(=O)C1(Cc2cccc(OC)c2)CCN(Cc2cccc(OC)c2O)CC1	3	33*	72*	28
O=C(NCCN1CCOCC1)c1csc2c1CCCCC2	-7	6	-1	-24
Cc1ccc(S(=O)(=O)c2c(N)n(/N=C/c3ccco3)c3nc4ccccc4nc23)cc1C	19	-4	79*	25
CO/N=C/c1ccc(N2CCN(C(=O)c3ccc(C)cc3)CC2)c([N+](=O)[O-])c1	13	3	2	73*
Cc1ccc(N2CCN(C3=NC(=O)/C(=C\c4cn[nH]c4-c4ccccc4)S3)CC2)cc1	4	-5	18	48
CCn1c(-c2cccnc2Cl)nc2ccccc21	4	9	0	-14
C[n+]1c(/C=C/c2ccc3c(c2)OCO3)ccc2ccccc21	19	-2	77*	-24
CCOC(=O)C1=C(C)NC(=O)C(C#N)C1c1ccco1 (stereo not drawn)	-3	3	-8	70*
O=C(CSc1nnc(Cc2ccccc2)o1)c1cc(F)ccc1F	5	22	-12	4
CCN(CC)S(=O)(=O)c1cccc(NC(=S)NC(=O)/C=C/c2ccc(S(=O)(=O)N3CCOCC3)cc2)c1	-2	2	80*	-12
CC(C)CNC(=O)CSc1nnc(-c2ccccn2)n1Cc1ccccc1	-8	5	-4	71*
COc1ccc(CNC(=O)c2c(C)oc3c2C(=O)c2ccccc2C3=O)cc1	58	-35	31	-21
CCOC(=O)c1cnc(-n2nc(C)cc2C)nc1NNc1nc(-c2ccccc2)cc(-c2ccccc2)n1	-12	-19	100*	65
Cc1cc(N2CCN(C)CC2)nc2ccc(NC(=O)c3ccccc3F)cc12	12	-25	42	-18
SMILES	WT yeast gro inh	Arbovirus inh	L major viab	CHOP inh
COc1ccccc1-c1c(C)nn2c(N3CCN(Cc4ccccc4)CC3)cc(C)nc12	85*	-23	33	92*
COc1cccc(/C=N/Nc2snc(SC)c2C#N)c1	7	6	0	81*
COc1cccc(/C=N/N2CCN(c3ccccc3OC)CC2)c1	-3	-2	-4	76*
CSc1ccc(-c2nc(CSCC(=O)NCCCN3CCOCC3)c(C)o2)cc1	-7	1	19	18
COc1cc(/C=C(\C#N)C(=O)Nc2cccnc2)ccc1OC(C)C	-6	-3	-5	4
CC(NC(=O)/C(C#N)=C/c1cn[nH]c1-c1ccccc1)c1ccccc1 (stereo not drawn)	3	5	16	19
C/C=C/c1ccc(OCCCCN2CC(C)CC(C)C2)c(OC)c1 (stereo not drawn)	17	-2	8	18
O=C(NCCCl)Nc1cccc(Br)c1	-2	2	1	0
CC(C)CCNc1nc2c(c(=O)n(Cc3cccc(F)c3)c(=O)n2C)n1C	39	-25	6	71*
CCN1CCN(C(=S)Nc2ccc3nc(N4CCN(C)CC4)cc(C)c3c2)CC1	-5	15	67*	16
Cc1ccc(N=Nc2c(C)[nH]n(C(N)=S)c2=O)cc1C	60*	-16	30	-4
CCCC1CCC(c2ccc(/C(N)=N/O)cc2)CC1 (stereo not drawn)	48	-25	2	81*
Cc1ccccc1OCC(O)CN1CCN(CCN2C(=O)c3cccc4cccc(c34)C2=O)CC1 (stereo not drawn)	30	-31	100*	33
COCC(=O)NNS(=O)(=O)c1ccccc1[N+](=O)[O-]	17	1	54*	7
N#Cc1sc2nc(-c3cccs3)cc(-c3ccc(F)cc3)c2c1N	-5	37*	-2	40
Cc1ccc2nc(SCC(=O)Nc3ccc4c(c3)CCC4)[nH]c2c1	2	-9	-2	-10
O=C(Nc1cccc(S(=O)(=O)Nc2ccc(Cl)cc2)c1)c1cc2c(s1)CCCC2	38	-38	34	76*
O=C(O)c1ccccc1C(=O)c1ccc2c(c1)N(Cc1ccc(Cl)c(Cl)c1)C(=O)CO2	63*	8	100*	-5
Cc1ccc2c(c1)c(N=NC(N)=O)c(O)n2C	-1	0	9	17
CCC(=O)N1CCN(c2ccc(NC(=O)c3ccc(Br)o3)cc2)CC1	12	4	2	22
Cc1ccc(C)c(NC(=O)C(=O)NCc2ccccn2)c1	1	5	64*	-13
CC(=O)Nc1ccc(S(=O)(=O)N(CC(=O)Nc2cc(C)on2)Cc2ccc(F)cc2)cc1	.	.	.	8
C=CCc1ccc(OCCCCNC2CCCC2)c(OC)c1	5	-11	89*	8
CCc1nn2c(N3CCOCC3)cc(C)nc2c1-c1ccc(F)cc1	-1	7	4	44
C/C(=N\Nc1cccc(Cl)c1)c1ccc(-n2ccnc2)cc1	66*	-26	1	44
SMILES	WT yeast gro inh	Arbovirus inh	L major viab	CHOP inh
CCc1cccc(NC(=O)Cc2ccc(OC)c(OC)c2)c1	-24	8	-4	15
CCCCCCn1c(CN2CCN(CCO)CC2)nc2c1c(=O)n(C)c(=O)n2C	2	-5	40	-6
CC1(CCc2ccccc2)NC(=O)N(CC(=O)N2CC(=O)Nc3ccccc32)C1=O (stereo not drawn)	.	.	.	-13
CCNS(=O)(=O)c1ccc(C)c(-n2cnnn2)c1C	6	5	-3	-1
COc1ccc(Cn2c(-c3ccc(OC)cc3)nc3c(c(=O)c4ccccc4n3C)c2=O)cc1	7	8	11	29
CC1CCCCC1NC(=O)NC(=O)CCl (stereo not drawn)	-11	12	98*	-75
CCOC(=O)C(=CNc1cc(C)ccc1[N+](=O)[O-])C(=O)OCC	.	.	.	1

Screening results deposited in PubChem BioAssay by several laboratories.
